The OligoGym collection
Also: reference of the scale not given here.

The sequences below were run against ZSCAN21 (assay: pooled miR-30 sensor sort-seq; sequence = guide strand). Details: shRNA.
ATATATAACGTCTCTCTCCTGG showed a sensor-assay potency score (higher = more potent) of 0.19. TTTAAGAAGGTCTGAGCTCTGC gave a sensor-assay potency score (higher = more potent) of 0.0311. TTCGTTACACTGATAAGGCTTC gave a sensor-assay potency score (higher = more potent) of 0.478. For TACTCAATCTGCAATCTCGGAC, the sensor-assay potency score (higher = more potent) was -0.338. Work on TTAACTAGACTGGATACACGTC yielded a sensor-assay potency score (higher = more potent) of -0.514.

These sequences were tested against ZSCAN2 in the same assay as above. Details: shRNA.
TTAGATTGGAGTTGTAACTAAA was tested, and the sensor-assay potency score (higher = more potent) was -0.577. TTGTAACTAAAGCTTTCGCCGC was tested, and the sensor-assay potency score (higher = more potent) was -0.979. TAGTATACAAAAGCTACCCGAC showed a sensor-assay potency score (higher = more potent) of -0.627. Work on TTTCCGAGAATATCTTACGTGA yielded a sensor-assay potency score (higher = more potent) of -0.583. TTGAGGAGGTTGGAGCTCCAGC showed a sensor-assay potency score (higher = more potent) of -0.932. Work on TTGTAGTATTTCTCTCCTGTGT yielded a sensor-assay potency score (higher = more potent) of -0.38. Work on TTCATTCTCAAACATGTCTTGA yielded a sensor-assay potency score (higher = more potent) of -0.592. Sequence TTCACTGTCCTGAAGGGTCTGG has a sensor-assay potency score (higher = more potent) of 0.109. TATCTCAAAATCACTGTCCTGA was tested, and the sensor-assay potency score (higher = more potent) was 0.962. TACAGCACTGTCCTGAAGGGTC showed a sensor-assay potency score (higher = more potent) of -0.556. With TAAAGCTTTTTCCACATTCATC the sensor-assay potency score (higher = more potent) was -1.45. With TAAAATTTGAACCATCACTAAA the sensor-assay potency score (higher = more potent) was -1.38.

Each sequence was assayed against ZSWIM5 in the same assay as above. Details: shRNA.
With TTGCACTAGCTCATCGTCCAGC the sensor-assay potency score (higher = more potent) was -0.629. Work on TTGAGGTTGTCGATGAACTGGG yielded a sensor-assay potency score (higher = more potent) of -0.0434. Sequence TAGTGAATACTGTTCGTCTTGG has a sensor-assay potency score (higher = more potent) of -0.686. TAGCTCATCGTCCAGCTGCAGC was tested, and the sensor-assay potency score (higher = more potent) was -1.21. Work on TAGAATATGTCCTTGTTCCCAC yielded a sensor-assay potency score (higher = more potent) of -0.0166. With TTCTGTAGCACAGGTCACCAAC the sensor-assay potency score (higher = more potent) was -1.2. With TTAAAGAGTAGTCTTTCACTTT the sensor-assay potency score (higher = more potent) was -0.123. Sequence TAGCAATCTTGAATGCATCTTG has a sensor-assay potency score (higher = more potent) of 0.435. For TTTGTCAGTGGACATGAGCTTT, the sensor-assay potency score (higher = more potent) was -0.796. With TAGTCTTTCACTTTCCCGCTGG the sensor-assay potency score (higher = more potent) was 0.269. TTGTCTGTCATGTTTGTTCCTT was tested, and the sensor-assay potency score (higher = more potent) was -0.0787. TTGAGTTGAGTTGCTTTCCAGA was tested, and the sensor-assay potency score (higher = more potent) was -0.443.

Each sequence was assayed against ZZEF1 in the same assay as above. Details: shRNA.
For TTTAACAGGTCACAGTAGCGAG, the sensor-assay potency score (higher = more potent) was -1.06. With TTAACCTCCTTACTATTCCGGT the sensor-assay potency score (higher = more potent) was -0.49. In the case of TTATAGGCAAACACCAACCCAC, the sensor-assay potency score (higher = more potent) is reported as -0.586. Work on TTGAGAAATCTGTAGATCCTGG yielded a sensor-assay potency score (higher = more potent) of 0.26. Sequence TTAGTGTTTTATACAATCCTTT has a sensor-assay potency score (higher = more potent) of -0.602. For TTCAGCTGCAGGTAGCACCAGG, the sensor-assay potency score (higher = more potent) was -0.559. TTAATCTGGACATAGAGCTGAC showed a sensor-assay potency score (higher = more potent) of -0.316. TTTCTTTTGAACTTATGCCCGT gave a sensor-assay potency score (higher = more potent) of -0.351. TTGAGGAGCAGGTTCTGTCTGA was tested, and the sensor-assay potency score (higher = more potent) was -0.0904. TAGCACTTTGCTACTGACTTGA showed a sensor-assay potency score (higher = more potent) of 0.394. In the case of TTCTTGTTTTAGTATCTCCATG, the sensor-assay potency score (higher = more potent) is reported as -1.42.
